Experimental data from a collection of fitness landscapes (doi:10.1016/j.celrep.2020.107928).
Whole data set: some 81,000 sequences, median “one-hybrid fitness for binding NBS DNA” near -0.1, cut for the highest 2% near 0.36. What follows is part of a selection rich in the highest values, with near analogues and random picks from the rest.

B1: Caulobacter ParB omega fusion; a variant is named by its letters at X, in order, B8GW30 (parent)
chain: MESVVVGEPGMSEGRRGLGRGLSALLGEVDAAPAQAPGEQLGGSREAPIEILQRNPDQPRRTFREEDLEDLSNSIREKGVLQPILVRPSPDTAGEYQIVAGERAWRAAQRAGLKTVPIMVRELDDLAVLEIGIIENVQRADLNVLEEALSYKVLMEKFERTQENIAQTIGKSXSHVANXMRLLXLPDEVQSYLVSGELTAXHARAIAAAADPVALAKQIIEGGLSVRETEALARKAPNLSAGKSKGGRPPRVKDTDTQALESDLSSVLGLDVSIDHRGSTGTLTITYATLEQLDDLCNRLTRGI

Variants of: B1
Test: one-hybrid fitness for binding NBS DNA (the Noc-binding site; scaled: cognate 1, non-cognate 0); higher = stronger binding
Details: with NBS DNA site
Outline: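 Selection: bacterial one-hybrid in E. coli USO, HIS3 reporter with the site 19 bp from the promoter, 48 hours at 37°C on M9-minus-histidine plus 0.1 mM IPTG and 5 mM 3-AT. Libraries were Caulobacter ParB with four randomised specificity codons, sequenced on Illumina before and after selection. Fitness is the rescaled log change in variant-to-wild-type read ratio, anchored to the cognate and non-cognate sites.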

| Variant | one-hybrid fitness for binding NBS DNA |
| --- | --- |
| SITS | ≤ 0.2 |
| LTLV | ≤ 0.2 |
| SPPA | ≤ 0.2 |
| RRRE | 0.219 |
| RRYH | 0.436 |
| RSRH | 0.335 |
| RRRH | 0.808 |
| RCRH | 0.46 |
| RPRH | ≤ 0.2 |
| RREH | 0.296 |
| RRRL | 0.25 |
| RRPH | 0.294 |
| SHTT | ≤ 0.2 |
| VASP | ≤ 0.2 |
| SECF | ≤ 0.2 |
| NISL | ≤ 0.2 |
| QYRC | 0.38 |
| QYVC | ≤ 0.2 |
| QYDC | ≤ 0.2 |
| QYNC | ≤ 0.2 |
| QYYC | ≤ 0.2 |
| QYKC | 0.371 |
| MESV | ≤ 0.2 |
| SGNS | ≤ 0.2 |
| GITD | ≤ 0.2 |

| Variant | one-hybrid fitness for binding NBS DNA |
| --- | --- |
| RVSA | ≤ 0.2 |
| RLCT | 0.396 |
| RLPT | ≤ 0.2 |
| RLGM | ≤ 0.2 |
| RMCT | 0.366 |
| RMCF | ≤ 0.2 |
| RLCP | ≤ 0.2 |
| RLLT | 0.337 |
| RLYT | 0.391 |
| RLGT | 0.389 |
| RLGC | ≤ 0.2 |
| RMCL | ≤ 0.2 |
| RLCH | ≤ 0.2 |
| APPM | ≤ 0.2 |
| YKNV | ≤ 0.2 |
| MWIF | ≤ 0.2 |
| QMEK | ≤ 0.2 |
| LNIR | ≤ 0.2 |
| FVCG | ≤ 0.2 |
| LKHR | ≤ 0.2 |
| RTCT | 0.531 |
| RTCK | ≤ 0.2 |
| RLHY | ≤ 0.2 |
| RTCC | ≤ 0.2 |
| RLRT | 0.657 |

| Variant | one-hybrid fitness for binding NBS DNA |
| --- | --- |
| RLSH | ≤ 0.2 |
| RLHT | 0.437 |
| RLWT | 0.23 |
| RLSP | ≤ 0.2 |
| RLIT | 0.23 |
| RLST | 0.46 |
| RLHN | ≤ 0.2 |
| FWLT | ≤ 0.2 |
| PFLT | ≤ 0.2 |
| THKK | ≤ 0.2 |
| QSNE | ≤ 0.2 |
| SMHG | ≤ 0.2 |
| TFYD | ≤ 0.2 |
| RCCT | 0.39 |
| RLKP | ≤ 0.2 |
| RLQD | ≤ 0.2 |
| RPCT | ≤ 0.2 |
| RLNT | 0.528 |
| RLVT | 0.236 |
| RLNH | 0.201 |
| RLQN | ≤ 0.2 |
| RLKT | 0.644 |
| RLDT | ≤ 0.2 |
| RLQT | 0.462 |
| RSCT | 0.281 |

| Variant | one-hybrid fitness for binding NBS DNA |
| --- | --- |
| KERP | ≤ 0.2 |
| SPFL | ≤ 0.2 |
| PQIR | ≤ 0.2 |
| QSHW | ≤ 0.2 |
| AERM | ≤ 0.2 |
| QAMH | 0.219 |
| QTMR | 0.656 |
| QAMN | ≤ 0.2 |
| EMMN | ≤ 0.2 |
| QSMN | ≤ 0.2 |
| QSMR | 0.456 |
| EMMK | 0.405 |
| QAMR | 0.45 |
| EMMS | ≤ 0.2 |
| QTMC | ≤ 0.2 |
| QTMY | 0.232 |
| QSMH | ≤ 0.2 |
| LIRV | ≤ 0.2 |
| RMDQ | ≤ 0.2 |
| VSTS | ≤ 0.2 |
| CNRT | ≤ 0.2 |
| IWRR | ≤ 0.2 |
| PMRP | ≤ 0.2 |
